# VDR inh = blocks the human vitamin D receptor. VDR-SRC2-3 peptide fluorescence polarization, 2 h. actives 0.93% (n = 400,000). P11473. Potency, µM, inactives show max response, negative = inhibition, hits mostly inhibitors
#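 Fluorescence polarization assay measuring small-molecule disruption of VDR binding to the coregulator peptide SRC2-3. Compounds were pin-transferred (23 nl) into the reagent mix and incubated 2 h at room temperature before reading.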
# DT40 TDP1 no CPT = qHTS for Inhibitors of human tyrosyl-DNA phosphodiesterase 1 (TDP1): qHTS in cells in absence of CPT. AID 686978, 2013. DT40 Tdp1-/- hTDP1 cells, no CPT, ATP luminescence, 48 h. Potency, µM (series often up to 46.2 µM), for the others: at the top dose activity change, negative = growth inhibition, hits mostly inhibitors. actives 15% (n = 420,000); also: nearly all actives have a fitted effect of over 55% in size
#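 No-CPT arm: Tdp1-/-;hTDP1 DT40 cells (400/well) plus compounds, incubated ≥48 hr at 37 °C. Readout CellTiter-Glo luminescence.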
# PLK1 PBD block = inhibitors of human PLK1 polo-box domain binding. Potency, µM, for the others: max response, negative = inhibition, hits mostly inhibitors. actives 2.8% (n = 360,000). Plk1 PBD binding of FITC phosphopeptide, fluorescence polarization. AID 720504; also: series mostly up to about 57 µM; nearly all actives have a fitted effect of over 65% in size
# TDP1 inh = blocks human tyrosyl-DNA phosphodiesterase 1 | Q9NUW8 | recombinant TDP1, AlphaScreen DNA substrate cleavage | Potency, µM (doses to about 130 µM), for the others: at the top dose activity change, negative = inhibition, usual class: inhibitors | actives 0.28% (n = 350,000) | AID 485290; also: nearly all actives have a fitted effect of over 40% in size
# Target sequence (Q9NUW8 whole entry, looked up): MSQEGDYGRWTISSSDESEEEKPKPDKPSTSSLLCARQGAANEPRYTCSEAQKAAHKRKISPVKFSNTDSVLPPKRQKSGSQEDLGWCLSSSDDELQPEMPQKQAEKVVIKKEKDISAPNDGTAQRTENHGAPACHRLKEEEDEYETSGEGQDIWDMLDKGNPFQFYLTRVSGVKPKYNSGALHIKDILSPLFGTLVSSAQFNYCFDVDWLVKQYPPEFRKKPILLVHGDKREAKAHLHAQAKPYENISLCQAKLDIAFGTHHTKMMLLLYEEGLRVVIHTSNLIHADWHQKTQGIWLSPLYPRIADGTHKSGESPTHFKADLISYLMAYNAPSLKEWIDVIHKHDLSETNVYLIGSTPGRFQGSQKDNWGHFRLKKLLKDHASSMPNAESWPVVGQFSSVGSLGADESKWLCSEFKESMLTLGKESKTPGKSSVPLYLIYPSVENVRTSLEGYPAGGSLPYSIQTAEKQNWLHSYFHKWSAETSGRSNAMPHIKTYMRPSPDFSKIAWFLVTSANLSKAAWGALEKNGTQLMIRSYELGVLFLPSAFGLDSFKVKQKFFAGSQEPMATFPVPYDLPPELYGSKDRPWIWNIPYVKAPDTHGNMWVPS
#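 Compounds were preincubated with Tdp1 (1 nM final) for 15 min at room temperature before substrate (15 nM final) started a 5 min reaction; beads (10 ug/ml final) were then added for 10 min before AlphaScreen detection.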
# TDP1 cell CPT = growth inhibition of DT40 Tdp1-/-;hTDP1 cells with camptothecin (screen for TDP1 inhibitors); chicken DT40 Tdp1-/-;hTDP1 cells + 20 nM CPT, ATP luminescence, 48 h; Potency, µM (doses to about 46.2 µM), for the others: at the highest dose activity change, negative = growth inhibition, usual class: inhibitors; actives 12% (n = 420,000); also: nearly all actives have a fitted effect of over 55% in size
#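 Cell growth measured by CellTiter-Glo luminescence after a minimum 48 h, 37 C compound exposure with 20 nM CPT in Tdp1-knockout DT40 cells stably expressing hTDP1, seeded 400/well; qHTS titration format.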
# KAT2A inh = blocks human GCN5L2 histone acetyltransferase; Q92830; GCN5L2 HAT assay, ThioGlo1 CoA-SH fluorescence; Potency, µM (top dose mostly 58.9 µM), for the others: at the highest dose activity change, negative = inhibition, hits mostly inhibitors; actives 0.21% (n = 390,000)
#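 qHTS, 1536-well. 20nM enzyme, pH 7.5 HEPES/EDTA/Tween-20 buffer; 15 min compound preinc., RT. Start: 75uM H3(1-25), 70uM AcCoA, 50uM ThioGlo1. Read Ex340/Em540 at t=0 (autofluorescence flag) and t=20 min.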
# * hit, by the source's call; ? = inconclusive; · = not tested or not shown; ! = a repeat was not active; [ ] = another dose, or the depositor's remark. Only some compounds are listed: those with a hit (about 18% of all), similar ones and a draw of the others. Calls follow the shape of the dose curve; as a rule, active = well fitted curve in the direction sought with a large enough effect; inconclusive = small, poorly fitted or top-dose-only effect, or another doubt; inactive = no such curve, though single readings can be large; an effect the other way counts as inactive or inconclusive. % is scaled to controls: 0 for no effect and ±100 for the full control effect; potency is read from the fitted curve at half-maximal effect.
SMILES,VDR inh,DT40 TDP1 no CPT,PLK1 PBD block,TDP1 inh,TDP1 cell CPT,KAT2A inh
CC1Cn2cc(C(=O)Nc3cccc(C(F)(F)F)c3)c(=O)c3c(Cl)ccc(c32)O1 (stereo not given),10.7%,-12.3%,·,1.2%,-8.2%,0.7%
O=C(CC1N=C2c3ccccc3N=C(SCC(=O)Nc3cccc(Cl)c3)N2C1=O)NCc1cccs1 (stereo not given),5.9%,23.1µM*,·,2.5%,?,-8.0%
CC(=O)Nc1ccc(S[C@@H](CCN2CC[C@H](C(C)(C)C)CCC2=O)c2ccccc2)cc1,?,18.4µM*,8.44µM*,2.1%,20.6µM*,?
O=C(NCc1ccccc1F)c1ccc(S(=O)(=O)N2CCCC2)cc1,·,-28.0%,1.8%,·,-28.1%,·
CC(C)(C)NC[C@@H](O)COc1nsnc1N1CCOCC1,2.4%,3.1%,·,-7.3%[56.1 µM],-0.2%,8.6%
Cc1cccc(Oc2ccc(NC(=O)C3CC=CCC3C(=O)O)cc2)c1 (stereo not given),5.1%,2.06µM*,-4.3%,·,-28.9%,-4.0%
O=C(Cn1cc(COc2ccc(Cl)c(Cl)c2)nn1)NS(=O)(=O)c1ccccc1C(F)(F)F,·,-11.1%,-19.4%,·,-10.5%,·
Cc1oc(-c2cccc(NC(=O)c3ccccn3)c2)nc1CNC(=O)c1ccc(C(F)(F)F)cc1,·,-24.4%,·,·,-0.4%[9.04 µM],·
COC(=O)[C@@H](NC(=O)O[C@H]1C(=O)c2cc(OC)ccc2O[C@@H]1c1ccc(OC)c(Br)c1)C(C)C,-2.5%,·,·,5.0%,·,·
O=C1c2ccccc2C(=O)N1CCOc1cccc(Br)c1,-12.1%,-5.3%,1.9%,-17.3%,-0.2%,-4.9%
Cn1ccnc1SCC(=O)Nc1cc(Cl)ccc1Cl,6.9%,·,·,7.1%,·,-2.3%
CCCS(=O)(=O)N1CCCC(c2nc(-c3cccc(OC)c3)no2)C1 (stereo not given),-0.6%,-5.0%,-12.7%,2.1%,-22.9%,-1.8%
COc1ccc(Cl)cc1C(=O)NNC(=O)CN1C(=O)C2CC=CCC2C1=O (stereo not given),-1.3%,11.1%,4.9%,0.0%,-5.1%,-3.6%
O=C(CN1CCN(c2ccc([N+](=O)[O-])cc2)CC1)c1ccccc1,-18.8%,?,-26.2%,·,?,-0.5%
CC(C)CC(=O)NC(NC(=S)Nc1cccc2cccnc12)C(Cl)(Cl)Cl (stereo not given),0.0%,8.2µM*,-11.0%,7.8%,8.2µM*,-3.7%
Cc1ccc(N(C)S(=O)(=O)c2ccc(-c3cc(C)no3)s2)cc1,-6.9%,-82.7%,1.5%,-3.4%,6.51µM*,-8.7%
Cc1ccc(NC(=O)CN2C(=O)C(c3ccc(F)cc3)=NC2(C)C)c(C)c1,3.4%,-21.9%,·,-2.5%,-4.0%,-0.4%
Cc1cccc(NC(=O)c2cccc(S(=O)(=O)N(C)C3CCCCC3)c2)n1,·,?,-0.6%,·,?,·
CCN1/C(=C/C=C/c2sc3ccccc3[n+]2CC)Sc2ccccc21,7.94µM*!,0.146µM*,12.2%,·,0.184µM*,?
Cc1cc(Br)ccc1NC(=O)COC(=O)c1ccccc1OCC(N)=O,·,-15.0%,·,·,-4.2%,·
CCC1C(=O)Nc2nc(-c3ccccc3)c(-c3ccccc3)n2N=C1C (stereo not given),7.1%,23.1µM*,0.0%,4.5%,20.6µM*,-6.4%
Cc1ccc2[nH]c(O)c(N=Nc3ccccc3[N+](=O)[O-])c2c1,-3.5%,5.8µM*,-2.0%,·,8.2µM*,·
CCOC(=O)C(C)Sc1nnc2ccc3ccccc3n12 (stereo not given),5.9%,?,·,2.6%,-0.7%,-6.7%
CCOC(=O)c1c(C)[nH]c(C)c1S(=O)(=O)NCCN1CCN(c2cc(Cl)ccc2C)CC1,6.7%,13µM*,5.4%,7.9%,?,-23.1%

# High-throughput results deposited in PubChem BioAssay by National Center for Advancing Translational Sciences (NCATS).
